Where “and” joins values, the source holds several entries; their conditions need not be identical. Identical values can stand only once. Among all 2,000 compounds or so, about 20 (1%) were called active. This is one part of a sample in which actives are shown more often than they occur. No rule for the calls is given here. Residues, ends and D or L forms follow the SMILES beside them.

Chain of Cystic fibrosis transmembrane conductance regulator (Homo sapiens) (P13569 whole entry, looked up, stated change not applied): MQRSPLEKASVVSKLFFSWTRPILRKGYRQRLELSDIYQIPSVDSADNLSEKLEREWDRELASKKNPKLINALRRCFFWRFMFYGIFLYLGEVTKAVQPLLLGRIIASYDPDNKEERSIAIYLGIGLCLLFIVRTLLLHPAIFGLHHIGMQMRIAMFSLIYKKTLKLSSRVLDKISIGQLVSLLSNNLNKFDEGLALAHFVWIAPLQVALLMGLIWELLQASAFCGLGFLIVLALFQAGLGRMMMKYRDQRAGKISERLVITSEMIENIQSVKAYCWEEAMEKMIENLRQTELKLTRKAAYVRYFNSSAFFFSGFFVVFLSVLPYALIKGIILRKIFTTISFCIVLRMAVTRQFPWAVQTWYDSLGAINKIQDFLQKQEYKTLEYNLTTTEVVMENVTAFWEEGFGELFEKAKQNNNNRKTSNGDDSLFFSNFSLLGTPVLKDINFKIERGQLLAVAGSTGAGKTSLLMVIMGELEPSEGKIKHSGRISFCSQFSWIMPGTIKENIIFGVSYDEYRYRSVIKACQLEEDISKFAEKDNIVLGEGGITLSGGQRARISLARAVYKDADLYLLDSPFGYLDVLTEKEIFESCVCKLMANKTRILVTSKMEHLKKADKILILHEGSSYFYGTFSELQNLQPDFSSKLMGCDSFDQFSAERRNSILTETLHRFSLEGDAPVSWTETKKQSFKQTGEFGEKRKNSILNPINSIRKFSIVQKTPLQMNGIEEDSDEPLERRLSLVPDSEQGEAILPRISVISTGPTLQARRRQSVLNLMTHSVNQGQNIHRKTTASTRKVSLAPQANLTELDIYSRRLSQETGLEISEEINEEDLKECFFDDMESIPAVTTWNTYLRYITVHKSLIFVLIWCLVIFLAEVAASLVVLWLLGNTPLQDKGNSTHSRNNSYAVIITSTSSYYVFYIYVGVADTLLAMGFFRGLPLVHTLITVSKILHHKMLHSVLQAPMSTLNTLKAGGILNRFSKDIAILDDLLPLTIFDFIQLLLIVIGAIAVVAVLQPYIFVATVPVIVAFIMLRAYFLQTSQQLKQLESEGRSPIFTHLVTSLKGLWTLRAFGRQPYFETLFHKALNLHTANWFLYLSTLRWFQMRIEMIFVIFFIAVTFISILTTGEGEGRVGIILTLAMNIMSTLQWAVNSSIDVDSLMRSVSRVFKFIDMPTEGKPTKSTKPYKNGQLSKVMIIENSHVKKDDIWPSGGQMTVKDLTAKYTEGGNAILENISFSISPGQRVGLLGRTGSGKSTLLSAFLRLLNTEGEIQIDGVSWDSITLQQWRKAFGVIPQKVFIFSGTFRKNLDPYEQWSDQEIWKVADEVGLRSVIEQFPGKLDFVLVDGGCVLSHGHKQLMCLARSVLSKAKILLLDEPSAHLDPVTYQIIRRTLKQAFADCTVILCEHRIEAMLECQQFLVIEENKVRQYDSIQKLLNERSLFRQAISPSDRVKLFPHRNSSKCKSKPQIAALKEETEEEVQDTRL

The assay has as its target Cystic fibrosis transmembrane conductance regulator (Homo sapiens) (UniProt P13569). Description: correctors of F508del-CFTR surface localization, primary screen, imaging, HeLa, high-content microscopy, immunofluorescence (AID 1224864).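 Also: HeLa cells stably expressing F508del-CFTR stained with 3G11 antibody against NBD1.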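 As to plasma membrane CFTR intensity: mean immunofluorescence in a thin cell-margin band taken as plasma membrane.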 Particulars: PM immunofluorescence imaging, 24 h, at 10 µM, stronger effect = higher value, relative to vehicle wells set at 100; total CFTR intensity: measured here: total cellular F508del-CFTR signal.
With `CNC[C@H](O)c1ccc(O)c(O)c1`, the plasma membrane CFTR intensity is 101% (active) and the total CFTR intensity stood at 120%.
As for `O=C(O)CCCN1C(=O)NC2NC(=O)NC21` (stereo not drawn), the plasma membrane CFTR intensity is 91% (inactive) and the total CFTR intensity came out at 95%.
The matching figures for `COc1ccc(S(=O)(=O)NC(Cc2cnc[nH]2)C(=O)O)cc1` (stereo not drawn): 75% (inactive) and 82%.
Taken in the same sequence, the figures for `CC(=O)N=c1sc(S(N)(=O)=O)nn1C` were 125% (active) and 144%.
Taken in the same sequence, the figures for `CC(C)OC(=O)CC1C(=O)NCCN1C(=S)NC(=O)c1ccccc1Cl` (stereo not drawn) were 79% (inactive) and 80%.
`Cc1ccc(CN2CCN(CCCc3ccccc3)CC2CCO)cc1` (stereo not drawn): the plasma membrane CFTR intensity is 82% (inactive) and the total CFTR intensity is 85%.
In the case of `COC(=O)c1ccccc1NC(=O)c1ccc(COc2ccc3c(c2)CCC3)cc1`, the plasma membrane CFTR intensity is 84% (inactive) and the total CFTR intensity was 83%.
The matching figures for `CCN(CC)CCOC(=O)C1(C2CCCCC2)CCCCC1`: 120% (active) and 123%.
Taken in the same sequence, the figures for `COc1ccc(CCNC(=S)NC(=O)/C=C/c2ccc(C)cc2)cc1OC` were 82% (inactive) and 81%.
On to `O=C1OC(=O)C2C1[C@@H]1CC[C@H]2O1` (stereo partly drawn), for which the plasma membrane CFTR intensity is 120% (active) and the total CFTR intensity is 133%.
The matching figures for `CC1(C)Cc2ccccc2-c2n[nH]c(=S)n21`: 93% (inactive) and 97%.
The matching figures for `COc1cc2ccc(=O)oc2c(O)c1OCC=C(C)C`: 86% (inactive) and 92%.
The matching figures for `O=C(NC(Nc1ccccn1)C(Cl)(Cl)Cl)c1ccccc1` (stereo not drawn): 84% (inactive) and 85%.
Regarding `CC(=O)NC(CC(C)C)C(=O)NC(Cc1ccccc1)C(N)=O` (stereo not drawn) (Ac-Leu-Phe-NH2; configuration not given here), the plasma membrane CFTR intensity is 91% (inactive) and the total CFTR intensity was determined as 94%.
Taken in the same sequence, the figures for `C=C(C)COc1ccc(-c2nc(N)ncc2-c2ccc(OC)cc2)c(O)c1` were 82% (inactive) and 81%.
The matching figures for `COc1ccccc1NC(=O)N1CCc2[nH]c3ccc(Cl)cc3c2C1`: 92% (inactive) and 84%.
Taken in the same sequence, the figures for `CC(C)OC(=O)C1C(=O)CC(C)(O)C(C(=O)OC(C)C)C1c1cccc(O)c1` (stereo not drawn) were 77% (inactive) and 78%.
Regarding `CCC(CO)NCCNC(CC)CO` (stereo not drawn), the plasma membrane CFTR intensity is 86% (inactive) and the total CFTR intensity was determined as 88%.
Taken in the same sequence, the figures for `CCN(CC)CCNc1ccc(CO)c2sc3ccccc3c(=O)c12` were 207% (active) and 238%.
As for `COc1cc(-c2nnc(-c3cccs3)o2)cc(OC)c1OC`, the plasma membrane CFTR intensity was 96% (inactive) and the total CFTR intensity was 87%.
The matching figures for `CC(C)C(CCN1C(=O)CCC1=O)C1CCOC(C)(C)C1` (stereo not drawn): 87% (inactive) and 90%.
As to `O=C1C=CC(=O)C(C2=C3C(=O)N(CCc4ccccc4)CC(=O)N3CCC2)=C1`, the plasma membrane CFTR intensity is 108% (active) and the total CFTR intensity was found to be 124%.
In the case of `CC(=O)Nc1nc(CCC(C)C)cc2c1c(=O)oc1ccccc12`, the plasma membrane CFTR intensity was 77% (inactive) and the total CFTR intensity was 80%.
The matching figures for `FC(F)(F)c1ccc(-c2noc(CN3CCCN(C4CCCCC4)CC3)n2)cc1`: 95% (inactive) and 100%.
The matching figures for `CC(=O)NC(Cc1ccccc1)C(=O)OCC(=O)c1ccccc1` (stereo not drawn): 77% (inactive) and 78%.
Taken in the same sequence, the figures for `O=C(OCC1CCCN2CCCCC12)c1ccc2c(c1)OCO2` (stereo not drawn) were 85% (inactive) and 81%.
Take `CC1=C/C(=N\N=C2/NC(=O)C(CC(=O)Nc3ccccc3F)S2)CC(C)(C)C1` (stereo not drawn): the plasma membrane CFTR intensity is 65% (inactive) and the total CFTR intensity turned out to be 65%.
The matching figures for `CCOC(=O)Cc1c(C)nc(N)[nH]c1=O`: 82% (inactive) and 81%.
Taken in the same sequence, the figures for `O=C(COc1ccccc1)N1CCN(c2ccccc2)CC1` were 88% (inactive) and 85%.
Turning to `COc1ccc(C2C(C(=O)c3ccco3)=C(O)C(=O)N2CC2CCCO2)cc1` (stereo not drawn), the plasma membrane CFTR intensity is 79% (inactive) and the total CFTR intensity worked out at 83%.
The matching figures for `CC(C)(CO)CNC(=O)CC1C(=O)NCCN1CC(c1ccccc1)c1ccccc1` (stereo not drawn): 85% (inactive) and 89%.
Taken in the same sequence, the figures for `Cn1cc(CN2CCC(C(=O)N3CCCCC3)CC2)c(-c2ccccc2F)n1` were 79% (inactive) and 72%.
The matching figures for `O=C(CN1C(=O)c2ccccc2S1(=O)=O)Nc1ccccc1`: 84% (inactive) and 82%.
As for `Cc1cc(C(=O)NC(CC(C)C)C(=O)O)cc(C)c1[N+](=O)[O-]` (stereo not drawn), the plasma membrane CFTR intensity was 73% (inactive) and the total CFTR intensity worked out at 71%.
The matching figures for `O=C(NCc1ccc2c(c1)OCO2)c1ccc2c(c1)OCCO2`: 80% (inactive) and 80%.
`O=c1[nH]c(Cc2ccccc2)nc2c1oc1ccccc12`: the plasma membrane CFTR intensity was 78% (inactive) and the total CFTR intensity is 79%.
Taken in the same sequence, the figures for `COc1ccc2c(CC(=O)NCC3CCC(C(=O)O)CC3)cc(=O)oc2c1` (stereo not drawn) were 92% (inactive) and 94%.
Take `CC(NC(=O)c1ccc(OC2CCN(Cc3ccccn3)CC2)cc1)c1ccccc1` (stereo not drawn): the plasma membrane CFTR intensity is 73% (inactive) and the total CFTR intensity was 66%.
Taken in the same sequence, the figures for `O=C(CCCCC(=O)NC1CCCC1)NC1CCCC1` were 90% (inactive) and 90%.
In the case of `CC(C)COC(=O)C1C(=O)CC(C)(O)C(C(=O)OCC(C)C)C1c1cccnc1` (stereo not drawn), the plasma membrane CFTR intensity is 93% (inactive) and the total CFTR intensity stood at 100%.
On to `C=CCNc1nc2c(c(=O)n(C)c(=O)n2C)n1CC(=C)C`, for which the plasma membrane CFTR intensity is 82% (inactive) and the total CFTR intensity is 80%.
For the compound `CCCCOc1cc(C(=O)NCCN(CC)CC)c2ccccc2n1`, the plasma membrane CFTR intensity is 105% (inactive) and 91% (inactive); the total CFTR intensity was 109% and 93%.
As to `CC1(C)CC(c2csc(N)n2)CCO1` (stereo not drawn), the plasma membrane CFTR intensity was 90% (inactive) and the total CFTR intensity was 92%.
The matching figures for `C=CCC1(Cl)C(=O)C(Cl)=C(N2CCOCC2)C1(OC)OC` (stereo not drawn): 77% (inactive) and 77%.

The values are drawn from PubChem BioAssay AID1224864 (Chung Lab, Department of Pediatrics, Emory University, 2016).
